Source: PubChem BioAssay
Only some compounds are listed: those with a hit (about 1.4% of all), similar ones and a draw of the others.
p53 reactivator: re-activators of mutant p53; H1299 p53-A138V BP100-luciferase reporter, luminescence, 24 h; Potency, µM (doses to about 92.2 µM), for inactives: at the top dose activity change, positive = activation, most hits filed as activators; hit rate 0.063% among 320,000; AID 504706; also: potency is read from the fitted curve at half-maximal effect; % of control where 0% means no effect; nearly all actives have a fitted effect of over 45% in size
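H1299 (p53-null), stable ts p53-A138V + BP100-Luc; 1000 cells/well, Opti-MEM/10% FBS; cpd 4 pt, 1:5; 24 h, 37 deg C, 5% CO2; detection reagent 10 min RT; luminescence.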
GLS inhibitor: glutaminase GLS (human) inhibition; Potency, µM (doses to about 45.5 µM), for inactives: at the top dose activity change, negative = inhibition, actives largely listed as inhibitors; hit rate 0.21% among 410,000; GLS enzymatic activity, qHTS titration; AID 624170; O94925; also: potency is read from the fitted curve at half-maximal effect; % is scaled to controls: 0 for no effect and ±100 for the full control effect
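hKGA; 45 mM KH2PO4 pH 8.2 + 0.02% Tween-20; cpd via pin tool; 1 mM Gln soln; GluOx/HRP/Amplex Red; RT 30 min; fluor. t0 & final.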
TCR activator: T cell receptor activation | primary human leukocytes, anti-CD3, IL-2 HTRF, 48 h | Potency, µM (top dose mostly 9.22 µM), inactives show at the top dose activation of IL-2 secretion, hits mostly activators | 330,000 tested, under 10 active; also: % of control where 0% means no effect
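Human primary leukocytes + a-CD3 beads + cpd, 48 hr; IL-2 in supernatant by HTRF (ex 320nm / em 665nm). No co-stimulatory signal supplied.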
BRCA1 expr up: BRCA1 expression activation. MCF7-BRCA1-FFLuc reporter, luminescence, 48 h; response scale: scaled: vehicle 0%, 10 µM genistein 100%. Potency, µM (titrated, usually from 46.1 µM), inactives show at the highest dose activation, usual class: activators. hit rate 1.1% among 380,000. AID 624202; also: potency is read from the fitted curve at half-maximal effect; nearly all actives have a fitted effect of over 80% in size
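MCF7 cells carrying a BRCA1-firefly luciferase reporter (2000 cells/well, phenol-red free MEM) were attached for 2 h at 37 °C, then given compounds for 48 h. Luminescence was read 15 min after luciferase reagent; activity normalized to genistein (10 microM) and DMSO.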
N370S GC: N370S glucocerebrosidase modulation, Gaucher chaperone candidate; N370S GC spleen homogenate, 4MU-glucoside fluorescence; Potency, µM (titrated, usually from 59.4 µM), for inactives: at the top dose activity change, negative = inhibition, actives largely listed as inhibitors; hit rate 0.092% among 330,000; AID 2101;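 also: potency is read from the fitted curve at half-maximal effect; 0% = full enzyme activity and -100% = no enzyme basal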
TSHR antag: antagonists of human thyroid stimulating hormone receptor | activity change, negative = inhibition, % at 11.5 µM | hit rate 0.2% among 330,000 | P16473 | TSHR-expressing cells, TSH-stimulated cAMP HTRF, 2 h; active compounds read low;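 active = activity change below a set negative limit, meaning inhibition stronger than a set level, cut at about -70% in these data; inconclusive = activity change between two set negative limits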; also: % is scaled to controls: 0 for no effect and ±100 for the full control effect
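Competitive HTRF cAMP read-out (cryptate anti-cAMP antibody, cAMP-d2; 30 min, room temperature) in freshly harvested TSHR cells. Compounds added before TSH at EC80 (4nM final), followed by 2 hours' incubation at 37 deg C.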
* marks the source's active call; other numbers are inactive results; u = inconclusive; x = no result shown; [ ] = remark or other dose. Unless noted, calls follow the shape of the dose curve; as a rule, active = well fitted curve in the direction sought with a large enough effect; inconclusive = small, poorly fitted or top-dose-only effect, or another doubt; inactive = no such curve, though single readings can be large; an effect the other way counts as inactive or inconclusive.

SMILES	p53 reactivator	GLS inhibitor	TCR activator	BRCA1 expr up	N370S GC	TSHR antag
COC(=O)c1cc(Cl)c(NC(=O)c2ccc(C(C)(C)C)cc2)cc1OC	2.3%	-8.1%	x	3.55µM*	6.9%	-41.8
O=C(NNC(=O)c1cccs1)c1ccc(Br)cc1	12.8%	9.0%	4.3%	12.6µM*	2.0%	3.6
CC(=O)c1cc2c(=O)c3ccccc3oc2nc1C	x	0.0%	1.2%	10µM*	x	x
CC1CCc2c(C(=O)Nc3ccccn3)csc2C1 (stereo not drawn)	25.3%	5.4%	-37.6%	u	1.5%	-4.5
CC(C)(C)c1ccc(/C=N/NC(=O)C2CCCC2)cc1	u	-4.5%	-9.7%	5.62µM*	20.5%	1.3
CCN(CCCNC(=O)CN1N=C(c2ccc(OC)cc2)CCC1=O)c1cccc(C)c1	x	7.2%	x	x	x	x
O=[N+]([O-])c1ccc(C(O)CSC(=S)N2CCCCC2)cc1 (stereo not drawn)	u	-4.5%	1.4%	3.98µM*	-18.2%	-4.8
COc1oc(=O)c2cc(N)ccc2c1Cl	x	x	x	x	-2.4%	x
COc1ccc(NC(=O)c2cc(-c3cccs3)on2)cc1	u	-7.5%	-8.3%	4.47µM*	0.3%	0.2
Cc1cc(C)c2c(c1)C1C=CCC1C(c1ccc(S(=O)(=O)N3CCOCC3)cc1)N2 (stereo not drawn)	8.4%	-13.5%	x	13.8%	-1.5%	10.0
CCCN1CCCc2cc(CN(CCCN3CCOCC3)C(=O)Nc3ccc(Cl)c(Cl)c3)ccc21	x	-21.9%	x	x	x	x
CCOc1ccc(/C=C/c2ccc3ccccc3n2)cc1OCC	x	x	x	-55.0%	x	x
Cc1cc(C(=O)NCCc2ccccc2)ccc1[N+](=O)[O-]	2.0%	-0.7%	-2.3%	6.31µM*	-3.1%	4.9
Cc1cccc(-c2nsc(SCC(=O)N3CCCC3)n2)c1	5.9%	-0.8%	-3.5%	u	9.1%	-13.4
C(=C\c1ccccc1)/C=N/N1CCN(Cc2ccccc2)CC1	8.4%	-7.1%	5.2%	11.2µM*	-2.0%	-10.1
COC(=O)c1cc2c([nH]c1=O)CC(c1ccccc1)CC2=O (stereo not drawn)	x	x	x	-4.2%	x	x
O=[N+]([O-])c1ncccc1OCc1ccc(Cl)c(Cl)c1	27.7%	-3.6%	-1.4%	7.08µM*	-3.0%	24.9
CSC1=NC=C(C#N)C2=NC(c3ccc(Cl)cc3)NN12 (stereo not drawn)	x	12.6µM*	x	9.8%	x	x
O=C(CCNC(=O)c1ccccc1Cl)NCCCSc1ccccc1	6.0%	1.0%	x	1.9%	x	-3.3
Cc1cc(C(=O)Nc2ccc(Nc3ccccc3)cc2)ccc1[N+](=O)[O-]	x	15.8µM*	x	-49.0%	-1.2%	-31.6
Cc1cc(NC(=O)c2ccc(Cl)cc2)no1	u	0.6%	-0.9%	3.98µM*	-2.3%	-3.4
COc1cccc(C(=O)NCCSc2ccc(C)cc2)c1	-13.2%	6.3%	-24.5%[46.1 µM]	14.1%	-1.3%	-17.4
Cc1cc(C)c2nc(N3CCCC(C(=O)NCCN4CCOCC4)C3)sc2c1 (stereo not drawn)	u	-2.3%	10.4%	2.82µM*	u	4.5
Oc1cc(CNCc2ccccc2)c(O)cc1CNCc1ccccc1	x	17.8µM*	3.2%	-14.4%	x	x
COC(=O)CCNC(=O)c1ccc2nc(Cc3ccc(OC)c(OC)c3)oc2c1	2.2%	-3.5%	4.8%	u	-2.6%	-8.2
Cc1ccc(C(=O)CC(=O)c2ccccc2)cc1	15.1%	3.6%	x	5.01µM*	-21.4%	-8.0
